Test [1] is described as follows: qHTS assay to identify small molecule antagonists of the estrogen related receptor (ERR) signaling pathway from Tox21 library - cell viability counter screen (AID 1224834). Further: nearly all actives have a fitted effect of over 30% in size. Further: potency means the concentration at half of the fitted maximal effect. The gist of the method:
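ERR reporter cells, 2,000 per well, rested 6 h, then exposed to compound in DMSO for 17.5 hours at 37 C. Viability read as fluorescence after 30 min with CellTiter-Fluor.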
Background: Quantitative high-throughput screening tests each substance at several concentrations.

The nature of test [2]: qHTS assay to identify small molecule agonists of the constitutive androstane receptor (CAR) signaling pathway - cell viability counter screen (AID 1224836). Further: nearly all actives have a fitted effect of over 45% in size. The method, boiled down:
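Viability read-out: CellTiter-Fluor fluorescence after 23 h compound exposure at 37 C/5% CO2 in double-stable HepG2-CYP2B6-hCAR cells, with PK11195 present at 0.75 uM final; compounds tested in 15-point titration.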

The nature of test [3]: qHTS assay to identify small molecule antagonists of the constitutive androstane receptor (CAR) signaling pathway - cell viability counter screen (AID 1224837). Further: nearly all actives have a fitted effect of over 45% in size. The gist of the method:
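HepG2 cells stably carrying hCAR and CYP2B6-2.2kb reporter, stimulated with 50 nM CITCO and compounds at 15 concentrations for 23 h at 37 C. Viability measured by CellTiter-Fluor fluorescence.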

Test [4] in a line: qHTS assay to identify small molecule antagonists of the estrogen related receptor signaling pathway with the pleiotropic PPARgamma coactivator (PGC) from Tox21 10K library - cell viability counter screen (AID 1224840; active means well fitted cell-killing curve with a large enough effect in the repeat runs, not every such curve was filed as active; further: nearly all actives have a fitted effect of over 40% in size). The gist of the method: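 PGC/ERR cells (2,000/well) plated 6 h, then compound-treated for 17.5 h at 37 C. Viability measured by CellTiter-Fluor fluorescence after 30 min at 37 C, multiplexed with the pathway assay.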

Test [5] concerns the target Thyrotropin receptor (Homo sapiens) (UniProt P16473). Description: qHTS assay to identify small molecule agonists of the thyroid stimulating hormone receptor (TSHR) signaling pathway (AID 1224843; calls by dose curve; further: nearly all actives have a fitted effect of over 45% in size). The method, boiled down: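 Cell line HEK293 with TSHR; density 800/well. Exposure 30 min RT. Readout HTRF cAMP (cAMP-d2/anti-cAMP-cryptate), 1 h RT before reading.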
Test [6] in a line: qHTS assay to identify small molecule agonists of H2AX (AID 1224845; active means well fitted activation curve with a large enough effect in the signal ratio in the repeat runs, not every such curve was filed as active; the % refers to the signal ratio). The gist of the method:
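Wild-type CHO-K1 cells plated overnight, then exposed 3 hr at 37C to compounds at 15 concentrations (0.76% DMSO). Lysed, then HTRF anti-pH2AX(S139)-cryptate/anti-H2AX-d2 detection after 24 hr at room temperature; emissions 665 and 620 nm.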

Test [7] in a line: qHTS assay to identify small molecule agonists of the hypoxia (HIF-1) signaling pathway (AID 1224846; active means well fitted activation curve with a large enough effect in the signal ratio in the repeat runs, not every such curve was filed as active; the % refers to the signal ratio). The gist of the method:
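HRE-bla ME-180 beta-lactamase reporter cells in medium with 0.5% dialyzed FBS, pre-incubated 5 h then exposed to compounds 17 h at 37C, 5% CO2; reporter induction read with CCF4-AM FRET substrate.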

Test [8] in a line: qHTS assay to identify small molecule agonists of H2AX - cell viability counter screen (AID 1224847; calls by dose curve; further: top concentration of the series differs between compounds; nearly all actives have a fitted effect of over 30% in size). The gist of the method:
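CHO-K1 wt, 1000 cells/well, o/n 37C; cpds 15 conc, 3 h 37C, 0.76% DMSO; CellTiter-Glo, 30 min RT, luminescence.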

Test [9] is described as follows: qHTS RealTime-Glo MT Cell Viability Assay in HepG2 cells - 24 hour (AID 1224867). Further: nearly all actives have a fitted effect of over 50% in size. Further: potency means the concentration at half of the fitted maximal effect. The gist of the method:
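Cell number in HepG2 cultures estimated from NanoLuc luminescence generated by metabolic reduction of a prosubstrate by living cells. The homogeneous, nonlytic format allowed repeated reads at 0, 8, 16, 24, 32 and 40 h of compound exposure.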

A short description of test [10]: qHTS RealTime-Glo MT Cell Viability Assay in HEK293 cells - 32 hour (AID 1224868). Further: nearly all actives have a fitted effect of over 50% in size. Further: potency means the concentration at half of the fitted maximal effect. The gist of the method: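 Homogeneous bioluminescent viability format in HEK293 cells (600 cells/well). Following 5 h at 37 C/5% CO2, 23 nL compound was pintooled; the signal was measured repeatedly during 40 h incubation.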
Test [11] can be described thus: A CellTox Green Cytotoxicity Assay to monitor cytotoxicity in HEK293 cells - 0 hour (AID 1224869). Further: nearly all actives have a fitted effect of over 50% in size. The method, boiled down: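 HEK293 cells, 600/well, were preincubated 5 hours and then exposed to compounds at 37 C for up to 40 hours. A cell-impermeant cyanine dye staining dead-cell DNA was read by fluorescence at 0, 8, 16, 24, 32 and 40 h time points.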
Test [12] in a line: qHTS RealTime-Glo MT Cell Viability Assay in HepG2 cells - 40 hour (AID 1224870). Further: nearly all actives have a fitted effect of over 50% in size. Further: potency means the concentration at half of the fitted maximal effect. The method, boiled down:
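HepG2 cells mixed with RealTime-Glo MT reagents (NanoLuc plus cell-permeant prosubstrate) were seeded at 600 cells/well, incubated 5 h at 37 C/5% CO2, then pinned with compounds in DMSO; nonlytic luminescence tracked viability during 40 h treatment.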

The target in test [13] is Luciferin 4-monooxygenase (Photinus pyralis) (UniProt P08659). Kind of test: qHTS assay to identify small molecule inhibitors of firefly luciferase (AID 1224835). Further: nearly all actives have a fitted effect of over 25% in size. The gist of the method:
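Quantitative HTS format; KM concentrations of both substrates. Purified P. pyralis FLuc activity quantified from luminescence images.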

In test [14] the target is Nuclear receptor subfamily 1 group I member 3 (Homo sapiens) (UniProt Q14994). Kind of test: qHTS assay to identify small molecule antagonists of the constitutive androstane receptor (CAR) signaling pathway (AID 1224838). Further: nearly all actives have a fitted effect of over 40% in size. The gist of the method:
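HepG2 cells stably carrying hCAR and a CYP2B6-2.2kb luciferase reporter, seeded 4 hrs before compound (15 concentrations). Stimulated with 50 nM CITCO for 24 hr at 37 C. ONE-Glo luminescence read after 30 min at room temperature.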

The nature of test [15]: qHTS assay to identify small molecule antagonists of the estrogen related receptor signaling pathway with the pleiotropic PPARgamma coactivator (PGC) from Tox21 10K library (AID 1224841; call rule not given here). The gist of the method:
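PGC/ERR cell line, 2,000 cells/well, pre-incubated 6 hours at 37 C, then exposed to compounds for 18 hours at 37 C; luciferase read with One-Glo luminescence after 30 min at room temperature.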

A short description of test [16]: qHTS assay to identify small molecule agonists of the estrogen related receptor signaling pathway with the pleiotropic PPARgamma coactivator (PGC) from Tox21 10K library (AID 1224842). Further: nearly all actives have a fitted effect of over 15% in size. The method, boiled down: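 PGC/ERR reporter cells (NTP line) were seeded 2,000 per well, rested 6 h at 37 C/5% CO2, then pin-dosed with compounds in DMSO for 18 h at 37 C; luciferase read by One-Glo luminescence after 30 min at room temperature.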

Test [17] is described as follows: qHTS assay to identify small molecule antagonists of the estrogen related receptor (ERR) signaling pathway from Tox21 library (AID 1224848). Further: nearly all actives have a fitted effect of over 50% in size. The method, boiled down:
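Screening used an ERR reporter line supplied by NTP, exposed for 18 h at 37 C to library compounds delivered in DMSO. Signal was luciferase luminescence developed with ONE-Glo at room temperature for 30 min.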

Test [18] in a line: qHTS assay to identify small molecule agonists of the estrogen related receptor (ERR) signaling pathway from Tox21 library (AID 1224849; calls by dose curve; further: nearly all actives have a fitted effect of over 15% in size). Particulars: ERR reporter cell line, ONE-Glo luciferase, 18 h. The method, boiled down:
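ERR reporter cells (NTP line) pre-incubated 6 hours at 37 C, then exposed to compounds for 18 hours at 37 C. ONE-Glo luciferase luminescence was read after 30 minutes at room temperature.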

Test [19] has as its target Nuclear receptor subfamily 1 group I member 3 (Homo sapiens) (UniProt Q14994). Description: qHTS assay to identify small molecule agonists of the constitutive androstane receptor (CAR) signaling pathway (AID 1224839). Further: nearly all actives have a fitted effect of over 15% in size. The gist of the method:
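Luminescence read-out (ONE-Glo, 30 min, room temperature) from double-stable HepG2-CYP2B6-hCAR cells exposed 24 h to 15-point compound series in presence of 0.75 uM PK11195 final.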

Test [20] can be described thus: qHTS assay to identify small molecule agonists of the hypoxia (HIF-1) signaling pathway - cell viability counter screen (AID 1224844; calls by dose curve; further: nearly all actives have a fitted effect of over 50% in size; further: potency means the concentration at half of the fitted maximal effect). The method, boiled down:
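HRE-bla ME-180 cells, 2,000/well in 0.5% dialyzed FBS medium, treated 17 h at 37C with compounds. Viability read in the same wells as the bla reporter, by CellTiter-Glo luminescence after 30 min at room temperature.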

SMILES strings stand for the structures. Unmarked numbers belong to inactive results. Records with an inconclusive call do not appear. Calls of active or inactive are those of the source. Unless noted, the call rests on the fitted dose curve; in most records, active means well fitted curve in the direction sought with a large enough effect in the repeat runs; inconclusive means weak or mixed curves; inactive means no such curve, though single readings can be large; an effect the other way counts as inactive or inconclusive.
On the % scale 0 is the no-effect control and ±100 the full control effect.

Sequence of Thyrotropin receptor (Homo sapiens) (P16473 whole entry, looked up): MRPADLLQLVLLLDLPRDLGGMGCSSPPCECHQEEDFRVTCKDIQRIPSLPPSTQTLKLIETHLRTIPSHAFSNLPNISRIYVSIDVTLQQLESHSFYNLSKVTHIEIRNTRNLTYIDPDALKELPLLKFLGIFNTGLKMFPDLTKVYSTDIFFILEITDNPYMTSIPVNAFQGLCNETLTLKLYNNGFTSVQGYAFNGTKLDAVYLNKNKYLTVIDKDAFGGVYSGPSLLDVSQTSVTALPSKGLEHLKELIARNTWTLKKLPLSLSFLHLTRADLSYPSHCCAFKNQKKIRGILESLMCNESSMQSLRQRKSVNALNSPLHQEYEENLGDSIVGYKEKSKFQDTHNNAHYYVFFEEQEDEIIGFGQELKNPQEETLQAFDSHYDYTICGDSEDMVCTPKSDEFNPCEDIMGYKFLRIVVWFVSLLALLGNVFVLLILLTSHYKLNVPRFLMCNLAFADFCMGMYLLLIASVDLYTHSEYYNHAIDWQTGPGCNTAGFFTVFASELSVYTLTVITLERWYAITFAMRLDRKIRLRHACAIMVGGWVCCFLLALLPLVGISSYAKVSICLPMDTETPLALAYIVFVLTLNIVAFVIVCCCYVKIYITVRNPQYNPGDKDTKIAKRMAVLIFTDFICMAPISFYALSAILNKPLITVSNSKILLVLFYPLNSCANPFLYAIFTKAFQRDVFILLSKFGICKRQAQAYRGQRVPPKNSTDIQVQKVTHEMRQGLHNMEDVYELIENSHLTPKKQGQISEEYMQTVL
Sequence of Luciferin 4-monooxygenase (Photinus pyralis) (P08659 whole entry, looked up): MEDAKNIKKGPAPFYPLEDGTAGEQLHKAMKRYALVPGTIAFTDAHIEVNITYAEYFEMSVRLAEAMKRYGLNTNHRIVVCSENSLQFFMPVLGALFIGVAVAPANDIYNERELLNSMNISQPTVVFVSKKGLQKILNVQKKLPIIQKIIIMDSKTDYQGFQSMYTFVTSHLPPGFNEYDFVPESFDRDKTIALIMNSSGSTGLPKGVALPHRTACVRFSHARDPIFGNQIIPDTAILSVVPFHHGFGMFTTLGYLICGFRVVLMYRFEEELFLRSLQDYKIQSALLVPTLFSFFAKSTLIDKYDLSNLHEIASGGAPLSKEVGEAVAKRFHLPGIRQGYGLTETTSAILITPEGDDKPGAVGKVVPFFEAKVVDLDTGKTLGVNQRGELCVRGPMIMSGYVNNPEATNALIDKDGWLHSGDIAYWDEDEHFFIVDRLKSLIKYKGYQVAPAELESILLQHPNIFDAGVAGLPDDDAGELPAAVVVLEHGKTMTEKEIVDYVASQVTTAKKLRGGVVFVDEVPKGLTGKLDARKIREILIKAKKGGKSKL
Sequence of Nuclear receptor subfamily 1 group I member 3 (Homo sapiens) (Q14994 whole entry, looked up): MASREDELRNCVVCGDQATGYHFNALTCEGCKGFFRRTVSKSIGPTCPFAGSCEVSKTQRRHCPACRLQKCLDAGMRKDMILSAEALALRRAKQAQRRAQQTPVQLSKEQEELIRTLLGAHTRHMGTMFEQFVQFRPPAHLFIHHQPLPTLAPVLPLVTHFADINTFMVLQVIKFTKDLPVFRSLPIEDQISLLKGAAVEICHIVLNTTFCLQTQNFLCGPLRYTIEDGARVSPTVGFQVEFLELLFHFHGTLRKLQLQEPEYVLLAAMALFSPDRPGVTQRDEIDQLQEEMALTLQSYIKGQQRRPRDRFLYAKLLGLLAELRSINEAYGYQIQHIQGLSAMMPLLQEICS

Take `CCC(C)[O-].CCC(C)[O-].CCOC(=O)/C=C(/C)[O-].[Al+3]`: the Potency entry in test [1], in [2], in [3], in test [4], in [5] and in test [6] was “inactive” each time. The Potency entry in test [7], in test [8], in [9], in [10], in [11] and in test [12] was “inactive” each time.

As to `CC1(C)[C@@H](O)CC[C@]2(C)[C@H]3C(=O)C=C4[C@@H]5C[C@@](C)(C(=O)O)CC[C@]5(C)CC[C@@]4(C)[C@]3(C)CC[C@@H]12`, the Potency result in test [13], in test [2], in test [3], in test [14], in test [4] and in [15] was “inactive” throughout. Further, the Potency result in test [16], in test [5], in test [6], in test [17], in [9] and in [10] was “inactive” each time. Moreover, the Potency entry in test [11] and in [12] was “inactive” each time. For the same compound, the activity change, positive = activation in test [18] (at 92.4 µM (top of the series)) was 3.52%.

For the compound `CCCNCCC`, the Potency result in [13], in test [2], in test [3], in [14], in test [19] and in [4] was “inactive” in each case. For the same compound, the Potency result in [5], in [20], in test [6], in test [7], in test [8] and in test [9] was “inactive” each time. The Potency result in [10] and in test [11] was “inactive” throughout.

Consider `OC1CCC(C2CCCCC2)CC1` (centres undefined), for which the Potency entry in test [1], in test [2], in test [3], in test [4], in [15] and in test [16] was “inactive” each time. Besides, the Potency entry in test [20], in [6], in [7], in [17], in test [9] and in test [10] was “inactive” in each case. The Potency result in test [11] and in [12] was “inactive” throughout. Moreover, the activity change, positive = activation in [18] (at 92.4 µM (top of the series)) was -1.53%.

Take `Cc1nc(-c2ccc(Cl)cc2)oc1COC(C)(C)C(=O)O`: the Potency result in test [13], in test [2], in test [3], in test [14], in [19] and in test [4] was “inactive” in each case. The Potency entry in [15], in [16], in test [5], in test [20], in test [6] and in test [7] was “inactive” throughout. In addition, the Potency result in [8], in test [17], in test [9], in test [10], in [11] and in test [12] was “inactive” each time. The activity change, positive = activation in test [18] (at 42.5 µM (top of the series)) was 0.637%.

In the case of `CN1CCC[C@@H]1CCO[C@](C)(c1ccccc1)c1ccc(Cl)cc1`, the Potency is 26.6 µM (active) in [1]; 21.3 µM (active) in [20]; 23.9 µM (active) in [9]; 19 µM (active) in test [10]; 23.9 µM (active) in test [12]. Moreover, the Potency result in test [19], in test [15] and in [16] was “inactive” throughout. Also, the activity change, positive = activation in test [18] (at 42.5 µM (top of the series)) is -35.9%.

Regarding `C#C[C@]1(OC(C)=O)CC[C@H]2[C@@H]3CCC4=C/C(=N/O)CC[C@@H]4[C@H]3CC[C@@]21CC`, the Potency entry in test [13], in test [2], in test [3], in [14], in test [19] and in [4] was “inactive” each time. In addition, the Potency entry in test [16], in test [9] and in [12] was “inactive” in each case. Besides, the activity change, positive = activation in [18] (at 42.5 µM (top of the series)) is -41.4%.

Source of the values: PubChem BioAssay (Tox21).
